# Measured values from the supplement of paper PMC8728848.
# Only a selection was taken, and the strongest signals are over-represented in it overall.
# B1: Actd5 (Actinidia), P84527 (protein)
# chain: ISSCNGPCRDLNDCDGQLICIKGKCNDDPQVGTHICRGTTHSHQPGGCKPSGTLTCRGKSYPTYDCSPPVTSSTPAKLTNNDFSEGGDDGGPSECDESYHNNNERIVALSTGWYNGGSRCGKMIRITASNGKSVSAKVVDECDSRHGCDKEHAGQPPCRNNIVDGSNAVWSALGLDKNVGVVDITWSMA
# Assays:
# Assay in all cases: glycan array binding signal (z-score within array); higher = stronger binding
# Conditions in all cases: glycan notation: IUPAC condensed, linker removed
# Fuc(a1-2)Gal(b1-4)Glc = molecular target: Fuc(a1-2)Gal(b1-4)Glc
# How it was run: (§1)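 Columns mapping to the same glycan were averaged after glycan names were converted to IUPAC-condensed notation. The data come from 3228 arrays in the Consortium for Functional Glycomics database, limited to those with an available protein sequence. Binding is reported as a within-array Z-score averaged across arrays of one protein sequence and across linkers.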
# [1] = molecular target: Fuc(a1-2)[GalNAc(a1-3)]Gal(b1-3)GalNAc(b1-3)Gal(a1-4)Gal(b1-4)Glc
# How it was run: as §1
# [2] = molecular target: Fuc(a1-2)[GalNAc(a1-3)]Gal(b1-3)GlcNAc(b1-2)Man(a1-3)[Fuc(a1-2)[GalNAc(a1-3)]Gal(b1-3)GlcNAc(b1-2)Man(a1-6)]Man(b1-4)GlcNAc(b1-4)GlcNAc
# How it was run: as §1
# [3] = molecular target: Fuc(a1-2)[GalNAc(a1-3)]Gal(b1-3)GlcNAc(b1-2)Man(a1-3)[Fuc(a1-2)[GalNAc(a1-3)]Gal(b1-3)GlcNAc(b1-2)Man(a1-6)]Man(b1-4)GlcNAc(b1-4)[Fuc(a1-6)]GlcNAc
# How it was run: as §1
# [4] = molecular target: Fuc(a1-2)[GalNAc(a1-3)]Gal(b1-4)GlcNAc(b1-6)GalNAc
# How it was run: as §1
# Fuc(a1-3)GlcNAc = molecular target: Fuc(a1-3)GlcNAc
# How it was run: as §1
# [5] = molecular target: Fuc(a1-3)[Gal(b1-4)]GlcNAc(b1-3)Gal(b1-4)[Fuc(a1-3)]GlcNAc(b1-3)Gal(b1-4)[Fuc(a1-3)]GlcNAc
# How it was run: as §1
# [6] = molecular target: Fuc(a1-3)[Gal(b1-4)]GlcNAc6S
# How it was run: as §1
# [7] = molecular target: Fuc(a1-3)[GalNAc(b1-4)]GlcNAc6S
# How it was run: as §1
# Gal(a1-3)Gal = molecular target: Gal(a1-3)Gal
# How it was run: as §1
# Gal(a1-3)Gal(b1-4)GlcNAc = molecular target: Gal(a1-3)Gal(b1-4)GlcNAc
# How it was run: as §1
# [8] = molecular target: Gal(a1-3)Gal(b1-4)[Fuc(a1-3)]GlcNAc(b1-2)Man(a1-3)[Gal(a1-3)Gal(b1-4)[Fuc(a1-3)]GlcNAc(b1-2)Man(a1-6)]Man(b1-4)GlcNAc(b1-4)GlcNAc
# How it was run: as §1
# [9] = molecular target: Gal(b1-3)GalNAc(a1-3)[Fuc(a1-2)]Gal(b1-4)Glc
# How it was run: as §1
# [10] = molecular target: Gal(b1-3)GlcNAc(b1-6)GalNAc
# How it was run: as §1
# [11] = molecular target: Gal(b1-3)[GlcNAc(b1-6)]GalNAc
# How it was run: as §1
# [12] = molecular target: Gal(b1-3)[Neu5Ac(a2-6)]GalNAc
# How it was run: as §1
# [13] = molecular target: Gal(b1-4)GlcNAc(a1-6)Gal(b1-4)GlcNAc
# How it was run: as §1
# [14] = molecular target: Gal(b1-4)GlcNAc(b1-2)[Gal(b1-4)GlcNAc(b1-4)]Man(a1-3)[Gal(b1-4)GlcNAc(b1-2)Man(a1-6)]Man(b1-4)GlcNAc(b1-4)GlcNAc
# How it was run: as §1
# [15] = molecular target: Gal(b1-4)GlcNAc(b1-2)[Gal(b1-4)GlcNAc(b1-6)]Man(a1-6)[GlcNAc(b1-4)][Gal(b1-4)GlcNAc(b1-2)Man(a1-3)]Man(b1-4)GlcNAc(b1-4)GlcNAc
# How it was run: as §1
# [16] = molecular target: Gal(b1-4)GlcNAc(b1-3)Gal(b1-3)GlcNAc
# How it was run: as §1
# [17] = molecular target: Gal(b1-4)GlcNAc(b1-3)Gal(b1-4)GlcNAc(b1-2)Man(a1-3)[Gal(b1-4)GlcNAc(b1-3)Gal(b1-4)GlcNAc(b1-2)Man(a1-6)]Man(b1-4)GlcNAc(b1-4)GlcNAc
# How it was run: as §1
# [18] = molecular target: Gal(b1-4)GlcNAc(b1-3)Gal(b1-4)GlcNAc(b1-3)Gal(b1-4)GlcNAc(b1-3)Gal(b1-4)GlcNAc(b1-3)Gal(b1-4)GlcNAc(b1-2)[Gal(b1-4)GlcNAc(b1-3)Gal(b1-4)GlcNAc(b1-3)Gal(b1-4)GlcNAc(b1-3)Gal(b1-4)GlcNAc(b1-3)Gal(b1-4)GlcNAc(b1-6)]Man(a1-6)[Gal(b1-4)GlcNAc(b1-3)Gal(b1-4)GlcNAc(b1-3)Gal(b1-4)GlcNAc(b1-3)Gal(b1-4)GlcNAc(b1-3)Gal(b1-4)GlcNAc(b1-2)Man(a1-3)]Man(b1-4)GlcNAc(b1-4)[Fuc(a1-6)]GlcNAc
# How it was run: as §1
# [19] = molecular target: Gal(b1-4)GlcNAc(b1-3)Gal(b1-4)GlcNAc(b1-3)GalNAc
# How it was run: as §1
# [20] = molecular target: Gal(b1-4)GlcNAc(b1-3)Gal(b1-4)GlcNAc(b1-3)[Gal(b1-4)GlcNAc(b1-3)Gal(b1-4)GlcNAc(b1-6)]GalNAc
# How it was run: as §1
# [21] = molecular target: Gal(b1-4)GlcNAc(b1-6)[Gal(b1-4)GlcNAc(b1-3)]GalNAc
# How it was run: as §1
# Gal(b1-4)GlcNAc6P = molecular target: Gal(b1-4)GlcNAc6P
# How it was run: as §1
# [22] = molecular target: Gal3S(b1-4)[Fuc(a1-3)]GlcNAc
# How it was run: as §1
# Gal3S6S(b1-4)GlcNAc = molecular target: Gal3S6S(b1-4)GlcNAc
# How it was run: as §1
# GalNAc(b1-4)GlcNAc6S = molecular target: GalNAc(b1-4)GlcNAc6S
# How it was run: as §1
# GalNAc4S6S(b1-4)GlcNAc = molecular target: GalNAc4S6S(b1-4)GlcNAc
# How it was run: as §1
binder,measurement,setting,value
B1,glycan array binding signal (z-score),Fuc(a1-2)Gal(b1-4)Glc,-1.21
same,glycan array binding signal (z-score),[1],-0.038
same,glycan array binding signal (z-score),[2],0.017
same,glycan array binding signal (z-score),[3],1.21
same,glycan array binding signal (z-score),[4],-0.865
same,glycan array binding signal (z-score),Fuc(a1-3)GlcNAc,-0.676
same,glycan array binding signal (z-score),[5],-0.828
same,glycan array binding signal (z-score),[6],0.273
same,glycan array binding signal (z-score),[7],-1.21
same,glycan array binding signal (z-score),Gal(a1-3)Gal,-0.145
same,glycan array binding signal (z-score),Gal(a1-3)Gal(b1-4)GlcNAc,0.17
same,glycan array binding signal (z-score),[8],2.94
same,glycan array binding signal (z-score),[9],-0.318
same,glycan array binding signal (z-score),[10],-0.821
same,glycan array binding signal (z-score),[11],-0.2
same,glycan array binding signal (z-score),[12],-1.12
same,glycan array binding signal (z-score),[13],-0.614
same,glycan array binding signal (z-score),[14],0.256
same,glycan array binding signal (z-score),[15],0
same,glycan array binding signal (z-score),[16],-0.59
same,glycan array binding signal (z-score),[17],3.9
same,glycan array binding signal (z-score),[18],0.644
same,glycan array binding signal (z-score),[19],2.99
same,glycan array binding signal (z-score),[20],2.99
same,glycan array binding signal (z-score),[21],-0.2
same,glycan array binding signal (z-score),Gal(b1-4)GlcNAc6P,-1.05
same,glycan array binding signal (z-score),[22],-0.319
same,glycan array binding signal (z-score),Gal3S6S(b1-4)GlcNAc,0.094
same,glycan array binding signal (z-score),GalNAc(b1-4)GlcNAc6S,-0.111
same,glycan array binding signal (z-score),GalNAc4S6S(b1-4)GlcNAc,-0.058
